MITF inh: MITF inhibition | TRPM1 promoter luciferase, luminescence, 24 h | inhibition, % (test concentration not listed) | hit rate 0.28% among 37,000; in the data active = inhibition above about 85%; inconclusive = no clear call, values can overlap the other calls; inactive = below about 68%;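 also: human melanocyte line stably carrying TRPM1 promoter luciferase reporter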
Shh pathway inh: blocks Sonic Hedgehog signaling | hit rate 2.1% among 22,000 | Shh-LIGHT2 Gli-luciferase reporter, 30 h | AID 2313 | inhibition, % (concentration not given with the values);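 active = mean inhibition across valid replicates above about 65%, limit read from the data; inconclusive = mean under the limit, yet half or more replicates past it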;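 also: pathway switched on by Shh-conditioned medium diluted 1 in 25 in low serum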
NOMO-1 viab: STK33 inhibitor candidate reducing NOMO-1 cell viability; NOMO-1 AML viability, CellTiter-Glo luminescence, 72 h; inhibition, % (concentration not given with the values); hit rate 7.5% among 37,000; AID 2330; in the data active = inhibition above about 80%; inconclusive = no clear call, values can overlap the other calls
* marks the source's active call; other numbers are inactive results; ? = inconclusive; . = not tested or not shown. In the library only some 7.9% were active in any assay of this set; here they are far more common.

SMILES	MITF inh	Shh pathway inh	NOMO-1 viab
CC(=O)Nc1nc(C23CC4CC(CC(C4)C2)C3)cs1	-19	.	4
N#C/C(=C\c1ccc(Cl)c(Cl)c1)c1ccc(NC(N)=O)cc1	-28	15	-7
C[C@H]1CN([C@@H](C)CO)C(=O)Cc2cc(NC(=O)Nc3ccc(C(F)(F)F)cc3)ccc2O[C@H]1CN(C)Cc1ccc(Cl)c(Cl)c1	93*	9	136*
CSc1c(CC(=O)NCCc2ccccc2)n(C)c2ccccc12	24	16	9
O=C(NCc1ccco1)c1ccc(NC(=O)c2ccco2)cc1	-39	.	-21
C[C@@H]1CN([C@@H](C)CO)C(=O)c2cccc(NC(=O)Nc3ccc(C(F)(F)F)cc3)c2O[C@H]1CN(C)Cc1ccccc1	52	-6	103*
CC(=O)Nc1ccc(NC(=O)CCCN2C(=O)c3ccccc3C2=O)cc1	-20	.	-28
C[C@H](CO)N1C[C@H](C)[C@@H](CN(C)Cc2ccc(C(=O)O)cc2)Oc2c(NC(=O)c3nc4ccccc4s3)cccc2C1=O	12	28	18
Oc1ccc(C2CNCCc3c2cc(O)c(O)c3Cl)cc1 (stereo not given)	-6	25	14
CC1=C(CO)C(=O)OC([C@@H](C)C2CC[C@H]3C4C[C@H]5O[C@]56[C@@H](O)C=CC(=O)[C@]6(C)C4CC[C@]23C)C1 (stereo not given in full)	90*	?	120*
COc1ccc(NC(=O)Nc2ccc3c(c2)C(=O)N([C@H](C)CO)C[C@H](C)[C@@H](CN(C)S(=O)(=O)c2ccc(OC)cc2)OCCCC[C@@H](C)O3)cc1	25	.	31
C[C@@H]1CCCCO[C@@H](CN(C)C(=O)Cc2ccccc2)[C@@H](C)CN([C@H](C)CO)C(=O)c2cc(NC(=O)Nc3ccccc3)ccc2O1	-7	4	-2
Cc1ccc(C(=O)/C=C2/NCCNC2=O)cc1	39	.	15
C[C@@H]1O[C@@H](O[C@H]2[C@@H]3C=CO[C@@H](O[C@@H]4O[C@H](CO)[C@@H](O)[C@H](O)[C@H]4O)[C@@H]3[C@@]3(CO)O[C@@H]23)[C@H](OC(=O)/C=C/c2ccc(O)cc2)[C@H](O)[C@H]1O	.	65*	.
COc1ccc(C(=O)N(CCCCN2C(=O)c3ccccc3C2=O)c2ccc(C)cc2)cc1	-22	.	27
CCOc1cccc(NC(=O)C2CC(=O)N(/N=C(\C)c3ccc(Br)s3)C(=N)S2)c1 (stereo not given)	-16	-30	9
C[C@@H]1CN([C@@H](C)CO)C(=O)c2cccc(NC(=O)CCCCCC(=O)Nc3ccccc3N)c2O[C@H]1CN(C)Cc1ccc2c(c1)OCO2	55	.	117*
COc1ccc(S(=O)(=O)N(C)C[C@H]2Oc3ccc(NC(=O)Nc4ccc(C(F)(F)F)cc4)cc3CC(=O)N([C@@H](C)CO)C[C@@H]2C)cc1	1	3	6
COc1cc(C(Nc2ccccn2)c2cc(Cl)c3cccnc3c2O)cc(I)c1O (stereo not given)	15	.	25
Cc1ccc(S(=O)(=O)Nc2ccc3c(c2)CC(=O)N([C@H](C)CO)C[C@H](C)[C@H](CN(C)Cc2ccc4c(c2)OCO4)O3)cc1	10	44	31
O=C(Nc1ccc(NS(=O)(=O)c2cccc(C(=O)Nc3ccc(Br)cc3)c2)cc1)c1ccccc1	9	.	28
C[C@H](CO)N1C[C@H](C)[C@H](CN(C)Cc2ccncc2)Oc2ccc(NC(=O)Nc3ccc(F)cc3)cc2CC1=O	-14	7	-8
Cc1noc(C)c1NC(=O)N(C)C[C@@H]1Oc2ccc(NC(=O)C3CC3)cc2C(=O)N([C@@H](C)CO)C[C@H]1C	4	21	3
O=C(CSc1nnnn1-c1ccccc1)Nc1ccc(-c2nc3ccccc3s2)cc1	-68	.	41
COc1ccc(NC(=O)Nc2cccc3c2O[C@@H](CN(C)Cc2ccc(C(=O)Nc4ccccc4N)cc2)[C@@H](C)CN([C@@H](C)CO)C3=O)cc1	12	.	129*
SMILES	MITF inh	Shh pathway inh	NOMO-1 viab
C[C@H](CO)N1C[C@H](C)[C@H](CN(C)Cc2ccc3c(c2)OCO3)Oc2c(NC(=O)Nc3cccc4ccccc34)cccc2C1=O	18	27	22
C[C@H]1CN([C@@H](C)CO)C(=O)c2cc(NC(=O)Nc3ccc(C(F)(F)F)cc3)ccc2O[C@@H]1CN(C)Cc1ccc(Oc2ccccc2)cc1	-2	.	48
CC(C)NC(=O)Nc1cccc2c1O[C@H](CN(C)S(=O)(=O)c1ccc(F)cc1)[C@H](C)CN([C@H](C)CO)C2=O	0	-3	5
COc1ccc(OC)c(NC(=O)CN(c2ccccc2Br)S(C)(=O)=O)c1	-3	.	-16
Cc1ccc(S(=O)(=O)N(C)C[C@@H]2Oc3ccc(NC(=O)Nc4ccc(C(F)(F)F)cc4)cc3CC(=O)N([C@H](C)CO)C[C@@H]2C)cc1	34	56	126*
C[C@@H]1CCCCO[C@@H](CN(C)Cc2ccc(C(=O)Nc3ccccc3N)cc2)[C@@H](C)CN([C@H](C)CO)C(=O)c2cc(NC(=O)CCC(F)(F)F)ccc2O1	5	.	127*
FC(F)(F)c1nc2ccc(Cl)cc2[nH]1	67	49	121*
C[C@@H]1CN([C@H](C)CO)C(=O)Cc2cc(NS(=O)(=O)c3ccccc3)ccc2O[C@H]1CN(C)CC1CCCCC1	-3	-2	62

Screening data: PubChem, Broad Institute
